Experimental data reported in the supplement of paper PMC6089552.
Screen size: about 3,200 compounds; about 300 (9.4%) showed activity. The entries come from a sample that favours actives as a whole.

System: A673/TR/shEF
Assay: cell viability (LOESS-normalised, relative to median of negative controls) (log2 ratio); higher = more viable cells (less compound effect), active = hit call of the paper (over 3 MAD below the median)
Details: treatment time: 72 h
Method in brief: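 A673/TR/shEF Ewing sarcoma cells (1,500 per well, 384-well plates) were grown with or without doxycycline to induce EWS-FLI1 shRNA knockdown, starting 24 h before compounds. Library compounds at two or more concentrations, with DMSO controls, were added for three days. Cell viability was read by CellTiter-Glo luminescence on an Envision reader, then LOESS-corrected per plate, divided by the median of negative controls and log2-transformed. Hits were wells at least three median absolute deviations from the median of all screened wells.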

[1] = 0.25 µM, library screen: screen1, EWS-FLI1 expression: high (no doxycycline)
[2] = 0.25 µM, library screen: screen1, EWS-FLI1 expression: low (doxycycline-induced shRNA knockdown)
[3] = 2.5 µM, library screen: screen1, EWS-FLI1 expression: high (no doxycycline)
[4] = 2.5 µM, library screen: screen1, EWS-FLI1 expression: low (doxycycline-induced shRNA knockdown)
[5] = 0.25 µM, library screen: screen2, EWS-FLI1 expression: high (no doxycycline)
[6] = 0.25 µM, library screen: screen2, EWS-FLI1 expression: low (doxycycline-induced shRNA knockdown)
[7] = 2.5 µM, library screen: screen2, EWS-FLI1 expression: high (no doxycycline)
[8] = 2.5 µM, library screen: screen2, EWS-FLI1 expression: low (doxycycline-induced shRNA knockdown)
[9] = 0.103 µM, library screen: screen3, EWS-FLI1 expression: high (no doxycycline)
[10] = 0.103 µM, library screen: screen3, EWS-FLI1 expression: low (doxycycline-induced shRNA knockdown)
[11] = 0.308 µM, library screen: screen3, EWS-FLI1 expression: high (no doxycycline)
[12] = 0.308 µM, library screen: screen3, EWS-FLI1 expression: low (doxycycline-induced shRNA knockdown)
[13] = 0.926 µM, library screen: screen3, EWS-FLI1 expression: high (no doxycycline)
[14] = 0.926 µM, library screen: screen3, EWS-FLI1 expression: low (doxycycline-induced shRNA knockdown)
[15] = 2.8 µM, library screen: screen3, EWS-FLI1 expression: high (no doxycycline)
[16] = 2.8 µM, library screen: screen3, EWS-FLI1 expression: low (doxycycline-induced shRNA knockdown)
[17] = 8.3 µM, library screen: screen3, EWS-FLI1 expression: high (no doxycycline)
[18] = 8.3 µM, library screen: screen3, EWS-FLI1 expression: low (doxycycline-induced shRNA knockdown)
[19] = 25 µM, library screen: screen3, EWS-FLI1 expression: high (no doxycycline)
[20] = 25 µM, library screen: screen3, EWS-FLI1 expression: low (doxycycline-induced shRNA knockdown)
[21] = 0.025 µM, library screen: screen2, EWS-FLI1 expression: high (no doxycycline)
[22] = 0.025 µM, library screen: screen2, EWS-FLI1 expression: low (doxycycline-induced shRNA knockdown)
[23] = 25 µM, library screen: screen2, EWS-FLI1 expression: high (no doxycycline)
[24] = 25 µM, library screen: screen2, EWS-FLI1 expression: low (doxycycline-induced shRNA knockdown)

Measured: cell viability (log2)

COC(=O)c1c(Cl)c(Cl)c(C(=O)OC)c(Cl)c1Cl
inactive: [1] 0.0653 | [2] 0.0707 | [3] 0.0863 | [4] 0.122

CC1(C)C(=O)C=C[C@@]2(C)C1CC(=O)[C@@]1(C)C3=CC(=O)O[C@@H](c4ccoc4)[C@]3(C)CCC12 (stereo not given in full)
inactive: [1] 0.0432 | [2] 0.0348 | [3] 0.201 | [4] 0.163

CCOC([O-])=Nc1c[n+](N2CCOCC2)no1
inactive: [1] 0.0951 | [2] 0.0303 | [5] 0.227 | [6] 0.0663 | [3] 0.0784 | [4] 0.0384 | [7] 0.102 | [8] 0.116

CC1(C)O[C@H]2[C@H](O)C[C@](O)(C(N)=O)C[C@H]2O1
inactive: [1] -0.0199 | [2] -0.00566 | [3] 0.076 | [4] 0.0924

Oc1ccc2c(c1)OC[C@]1(O)Cc3cc(O)c(O)cc3[C@H]21
inactive: [1] 0.113 | [2] 0.129 | [3] 0.0951 | [4] 0.187

NC(C(=O)O)C(O)C(O)C(O)CO (stereo not given)
inactive: [1] 0.0607 | [2] 0.059 | [3] 0.025 | [4] 0.121

COc1ccccc1NC(=O)C1=C(C)NC(=O)NC1c1ccc(Cl)cc1 (stereo not given)
inactive: [1] 0.0563 | [2] 0.0447 | [3] 0.0428 | [4] 0.00886

O=C(CSc1nnc(Cc2ccccc2)o1)c1ccc(Cl)cc1
inactive: [1] 0.0547 | [2] 0.0748 | [3] 0.133 | [4] -0.101

C[C@H]1CC[C@@H](C(C)(C)O)CC2=C1CC[C@@H]2C
inactive: [1] -0.0585 | [2] 0.0603 | [3] 0.0212 | [4] 0.083

C[C@@H](Oc1cc(-c2cnn(C3CCNCC3)c2)cnc1N)c1c(Cl)ccc(F)c1Cl
inactive: [9] 0.0466 | [10] 0.078 | [11] 0.0248 | [12] 0.0309 | [13] 0.0194 | [14] 0.0561 | [15] -0.012 | [16] 0.0202 | [18] 0.0761 | [20] -0.0839
active: [17] -0.189 | [19] -1.08

COC(=O)C1=C(C)N=c2sc(=Cc3cccs3)c(=O)n2C1c1ccc(OC)cc1 (stereo not given)
inactive: [1] 0.0442 | [2] 0.034 | [3] 0.0701 | [4] 0.111

CNC(=O)c1ccccc1Sc1ccc2c(/C=C/c3ccccn3)n[nH]c2c1
inactive: [9] -0.00228 | [10] 0.0386 | [11] 0.0978 | [12] 0.044 | [13] 0.0712 | [14] 0.145 | [15] 0.0241 | [16] 0.188 | [18] 0.195 | [20] -0.0147
active: [17] -0.181 | [19] -0.513

CNC(=O)c1cc2c(cn1)[nH]c1ccccc12
inactive: [5] 0.143 | [6] 0.0456 | [7] 0.152 | [8] 0.0711

CC(C)=CCC[C@@H](C)[C@H]1CC[C@@]2(C)C3=C(CC[C@]12C)[C@@]1(C)CC[C@H](O)C(C)(C)[C@@H]1CC3
inactive: [1] 0.101 | [2] -0.00557 | [3] 0.158 | [4] 0.0178

O=C(O)CCCCCCCn1ccnc1
inactive: [1] 0.124 | [2] 0.0433 | [3] 0.168 | [4] 0.0749

CC1=C(Cl)C(O)=C(Cl)C(=O)C12Oc1cc(O)c(Cl)c(C)c1C2=O (stereo not given)
inactive: [1] 0.065 | [2] 0.0174 | [3] 0.111 | [4] 0.157

CC(=O)OC12CCCC(C)(CCC3C1CC3(C)C)C2 (stereo not given)
inactive: [1] 0.0248 | [2] -0.0723 | [3] 0.116 | [4] -0.0213

CC(=O)OC1(C)CCC23CC1C(C)(C)[C@@H]2CC[C@H]3C (stereo not given in full)
inactive: [1] 0.0148 | [2] 0.0289 | [3] 0.15 | [4] 0.0585

Cc1nc(N)sc1-c1ccnc(Nc2ccc(N3CCOCC3)cc2)n1
active: [15] -0.219 | [17] -0.377 | [19] -0.478 | [20] -0.719
inactive: [9] 0.0411 | [10] 0.00948 | [11] 0.0424 | [12] 0.0424 | [13] -0.0206 | [14] 0.0867 | [16] 0.0313 | [18] -0.083

COc1cccc(CN2CCN(Cc3cccc([N+](=O)[O-])c3)CC2)c1
inactive: [1] 0.0814 | [2] 0.112

CC(C)c1c(O)ccc2c1CC[C@H]1[C@@](C)(CO)CCC[C@]21C
inactive: [1] 0.0632 | [2] 0.204 | [3] 0.124 | [4] 0.239

COC(=O)Nc1nc2ccc(C(=O)c3ccccc3)cc2[nH]1
active: [3] -1.65 | [4] -0.988 | [7] -2.05 | [8] -0.641 | [23] -3.34 | [24] -1
inactive: [21] 0.179 | [22] 0.0844 | [1] 0.0977 | [2] 0.025 | [5] 0.114 | [6] 0.0886

COC(=O)c1ccccc1
inactive: [1] 0.0726 | [2] 0.05 | [3] 0.155 | [4] 0.0447

CC(C(=O)O)c1cccc(C(=O)c2ccccc2)c1 (stereo not given)
inactive: [9] 0.106 | [10] 0.0412 | [1] 0.12 | [2] -0.0201 | [5] 0.204 | [6] 0.13 | [11] 0.093 | [12] 0.102 | [13] 0.0295 | [14] 0.058 | [3] 0.103 | [4] 0.0158 | [7] 0.122 | [8] 0.173 | [15] 0.145 | [16] 0.11 | [17] 0.0932 | [18] 0.0536 | [19] 0.0365 | [20] 0.131

COc1ccc(NC(=O)/C(=C/c2cccs2)NC(=O)c2cccs2)cc1
inactive: [1] 0.0675 | [2] 0.0437 | [3] 0.0662 | [4] 0.0201

CC(C(=O)O)c1ccc(C(=O)c2cccs2)cc1 (stereo not given)
inactive: [1] 0.0835 | [2] 0.0129 | [3] 0.155 | [4] -0.0021

COC(=O)Nc1nc2ccc(C(=O)c3cccs3)cc2[nH]1
active: [1] -0.83 | [2] -0.22 | [5] -1.12 | [6] -0.105 | [3] -3.46 | [4] -1.25 | [7] -2.04 | [8] -0.699

COC(=O)Nc1nc2ccc(Sc3ccccc3)cc2[nH]1
active: [15] -0.667 | [17] -1.42 | [18] -0.611 | [23] -2.26 | [24] -0.937 | [19] -1.77 | [20] -0.629
inactive: [21] 0.076 | [22] 0.0311 | [9] 0.039 | [10] 0.0842 | [1] 0.0605 | [2] 0.108 | [5] 0.237 | [6] 0.0195 | [11] 0.0857 | [12] 0.103 | [13] 0.0228 | [14] 0.0229 | [3] 0.101 | [4] 0.0874 | [7] 0.103 | [8] 0.0543 | [16] -0.0556

CC(=O)O[C@H]1C[C@@H](OC(C)=O)C(C)(C)C2CC(=O)[C@]3(C)C(CC[C@@]4(C)[C@H](C(=O)O)OC(=O)C5OC543)[C@]21C (stereo not given in full)
inactive: [1] 0.123 | [2] 0.114 | [3] 0.0482 | [4] 0.118

CCC(=O)NCC1OC(n2cnc3c(NCc4ccccc4)ncnc32)C(O)C1O (stereo not given)
inactive: [5] 0.0412 | [6] 0.0737 | [7] 0.224 | [8] 0.113

COC(=O)C[C@H]1C(C)(C)C(=O)[C@@H]2CC3=C4CC(OC)O[C@@H](c5ccoc5)[C@]4(C)CCC3[C@@]1(C)C2=O (stereo not given in full)
inactive: [1] 0.115 | [2] 0.14 | [3] 0.0882 | [4] 0.172

COc1ccc(-c2coc3cc(OC(C)=O)cc(OC(C)=O)c3c2=O)cc1
inactive: [1] 0.0854 | [2] -0.00831 | [3] 0.156 | [4] 0.114

COc1c(O)cc2occ(-c3ccc(O)cc3)c(=O)c2c1O
inactive: [1] 0.15 | [2] 0.0261 | [3] 0.0979 | [4] 0.0895

CC(=O)O[C@H]1CC[C@]2(C)[C@H]3CC=C4[C@@H]5CC(C)(C)CC[C@]5(C(=O)O)CC[C@@]4(C)[C@]3(C)CC[C@H]2C1(C)C
inactive: [1] 0.0325 | [2] 0.0553 | [3] 0.0391 | [4] 0.0458

Cc1nnc(C(C)C)n1C1C[C@H]2CC[C@@H](C1)N2CC[C@H](NC(=O)C1CCC(F)(F)CC1)c1ccccc1 (stereo not given in full)
inactive: [9] 0.00773 | [10] 0.0537 | [11] 0.179 | [12] 0.0864 | [13] 0.11 | [14] 0.0142 | [15] 0.152 | [16] 0.0241 | [17] 0.00455 | [18] 0.0886 | [19] 0.0767 | [20] 0.0769

C=C1C(=O)OC2CC1C(OC(C)=O)C/C(C)=C/CC/C(C)=C\CCC2(C)O (stereo not given)
inactive: [1] 0.18 | [2] 0.0249 | [3] 0.0625 | [4] -0.139

O=C1c2ccc(O)cc2OC(c2cc(O)c(O)c(O)c2)C1O (stereo not given)
inactive: [1] 0.0896 | [2] 0.0484 | [3] 0.165 | [4] 0.11
